Test results reported in PubChem BioAssay (Tox21).
“And” between values parts separate entries of the source, which are not always exact repeats. Equal values may be shown once. Inconclusive results are not listed. Entries that show only a call come without a potency. More than one record can exist for a structure, and the calls need not agree. The source made the active and inactive calls. Unless noted, calls follow the shape of the dose curve; as a rule, active = well fitted curve in the direction sought with a large enough effect in the repeat runs; inconclusive = weak or mixed curves; inactive = no such curve, though single readings can be large; an effect the other way counts as inactive or inconclusive.

Tests used:
[1] = qHTS assay to identify small molecule antagonists of the glucocorticoid receptor (GR) signaling pathway - cell viability counter screen (AID 720693); also: nearly all actives have a fitted effect of over 55% in size; also: potency is read from the fitted curve at half-maximal effect
[2] = qHTS assay for identifying genotoxic compounds that show differential cytotoxicity against isogenic chicken DT40 cell lines with known DNA damage response pathways - wild type cell line (AID 743012); also: nearly all actives have a fitted effect of over 60% in size; also: potency is read from the fitted curve at half-maximal effect
How it was run: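 Quantitative HTS on parental DT40 cells: 40 h compound treatment at 37 C/5% CO2, with viability then determined by CellTiter-Glo luminescence. Values serve as the DNA repair-proficient reference for differential cytotoxicity.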

[3] = qHTS assay for identifying genotoxic compounds that show differential cytotoxicity against isogenic chicken DT40 cell lines with known DNA damage response pathways - Rev3 mutant cell line (AID 743014); also: nearly all actives have a fitted effect of over 55% in size; also: potency is read from the fitted curve at half-maximal effect
[4] = qHTS assay for identifying genotoxic compounds that show differential cytotoxicity against isogenic chicken DT40 cell lines with known DNA damage response pathways - Rad54/Ku70 mutant cell line (AID 743015); also: nearly all actives have a fitted effect of over 60% in size; also: potency is read from the fitted curve at half-maximal effect
[5] = qHTS assay to identify small molecule antagonists of the androgen receptor (AR) signaling pathway - cell viability counter screen (AID 743033; also: nearly all actives have a fitted effect of over 45% in size; also: potency is read from the fitted curve at half-maximal effect)
[6] = target: Androgen receptor (Homo sapiens) (UniProt P10275); assay: qHTS assay to identify small molecule antagonists of the androgen receptor (AR) signaling pathway (AID 743035; active = well fitted inhibition curve with a large enough effect in the signal ratio in the repeat runs, not every such curve was filed as active; the % refers to the signal ratio)
Sequence of Androgen receptor (Homo sapiens) (P10275 whole entry, looked up): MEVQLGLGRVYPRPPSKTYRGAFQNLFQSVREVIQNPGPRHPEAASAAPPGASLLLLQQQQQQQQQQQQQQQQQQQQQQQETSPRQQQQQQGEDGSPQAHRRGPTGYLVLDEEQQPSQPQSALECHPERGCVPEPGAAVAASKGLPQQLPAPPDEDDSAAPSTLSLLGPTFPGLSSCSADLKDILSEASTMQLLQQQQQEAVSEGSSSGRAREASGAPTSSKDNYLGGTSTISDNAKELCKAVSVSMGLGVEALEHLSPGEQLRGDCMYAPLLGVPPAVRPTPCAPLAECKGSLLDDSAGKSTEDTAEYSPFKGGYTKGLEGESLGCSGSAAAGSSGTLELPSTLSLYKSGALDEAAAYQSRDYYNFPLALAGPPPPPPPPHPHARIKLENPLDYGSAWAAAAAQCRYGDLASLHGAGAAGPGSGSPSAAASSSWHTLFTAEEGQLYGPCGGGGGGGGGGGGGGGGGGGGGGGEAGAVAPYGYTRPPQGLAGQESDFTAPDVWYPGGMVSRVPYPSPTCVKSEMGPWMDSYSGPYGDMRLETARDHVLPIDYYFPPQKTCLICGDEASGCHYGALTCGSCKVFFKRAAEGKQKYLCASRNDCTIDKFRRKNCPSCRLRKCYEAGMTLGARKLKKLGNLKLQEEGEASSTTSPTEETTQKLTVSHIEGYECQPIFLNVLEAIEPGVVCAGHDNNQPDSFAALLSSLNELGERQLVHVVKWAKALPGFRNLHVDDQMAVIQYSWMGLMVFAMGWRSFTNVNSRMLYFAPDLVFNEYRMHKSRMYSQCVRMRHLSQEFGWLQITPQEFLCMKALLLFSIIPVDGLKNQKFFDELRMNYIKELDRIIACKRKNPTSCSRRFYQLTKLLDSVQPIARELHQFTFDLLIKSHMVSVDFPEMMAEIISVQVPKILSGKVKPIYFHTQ
How it was run: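 Cell line: GeneBLAzer AR-UAS-bla GripTite (HEK293). Stimulus: R1881 added after compound. Exposure: 16 h, 37C, 5% CO2. Readout: LiveBLAzer B/G FRET fluorescence after 2 h at room temperature.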

[7] = target: Androgen receptor (Homo sapiens) (UniProt P10275); assay: qHTS assay to identify small molecule agonists of the androgen receptor (AR) signaling pathway (AID 743036; active = well fitted activation curve with a large enough effect in the signal ratio in the repeat runs, with a control signal flat, not every such curve was filed as active; the % refers to the signal ratio)
How it was run: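 AR-bla HEK293 cells, 2,000/well; 4 h preincubation 37C/5% CO2; compound (DMSO) 16 h at 37C; LiveBLAzer B/G FRET substrate 2 h RT; fluorescence intensity read-out.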

[8] = target: Androgen receptor (Homo sapiens) (UniProt P10275); assay: qHTS assay to identify small molecule agonists of the androgen receptor (AR) signaling pathway using the MDA cell line (AID 743040; also: nearly all actives have a fitted effect of over 20% in size); settings: MDA-kb2 AR-luc cells, MMTV luciferase, 16 h; activity change: at 70.3 µM (top of the series), stronger effect = higher value
How it was run: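 Cells plated, 5 h at 37C/0% CO2; compound or DMSO pinned; 16 h at 37C; ONE-Glo added; luminescence measured after 30 min at room temperature. Reporter line: MDA-kb2 with MMTV-luciferase responsive to AR and GR.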

[9] = qHTS assay to identify small molecule antagonists of the androgen receptor (AR) signaling pathway using the MDA cell line - cell viability counter screen (AID 743041; also: nearly all actives have a fitted effect of over 45% in size)
How it was run: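 Cells were plated at 3,000 per well and left 5 h. Compounds in DMSO were then pinned in, followed by R1881. After 16 h at 37C, CellTiter-Fluor fluorescence gave viability.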

[10] = qHTS assay to identify small molecule antagonists of the thyroid receptor (TR) signaling pathway - cell viability counter screen (AID 743064); also: nearly all actives have a fitted effect of over 50% in size; also: potency is read from the fitted curve at half-maximal effect
How it was run: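 GH3.TRE-Luc cells, 4 h pre-plating; cpd + T3 1 nM final; 37 °C 23.5 h; CellTiter-Fluor 30 min; fluorescence read.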

C=C(Cl)Cl
Potency [1]: inactive
Potency [2]: inactive
Potency [3]: inactive
Potency [4]: inactive
Potency [5]: inactive
Potency [6]: inactive
Potency [7]: inactive
Potency [8]: inactive
Potency [9]: inactive
Potency [10]: inactive

N#CC(C#N)=Cc1ccc(O)c(O)c1
Potency [1]: inactive
Potency [2]: 13.3 µM (active)
Potency [3]: 26.6 µM (active)
Potency [4]: 26.6 µM (active)
Potency [5]: inactive
Potency [8]: inactive

CCOC(=O)NC(O)C(Cl)(Cl)Cl (stereo unspecified)
Potency [1]: inactive
Potency [2]: inactive
Potency [3]: inactive
Potency [4]: inactive
Potency [5]: inactive

CC1(C)[C@H](C(=O)O[C@H](C#N)c2cccc(Oc3ccccc3)c2)[C@@H]1C=C(Br)Br
Potency [1]: inactive
Potency [2]: inactive
Potency [3]: inactive and 48.6 µM (active)
Potency [4]: inactive and 43.3 µM (active)
Potency [5]: inactive
Potency [6]: inactive
Potency [7]: inactive
Potency [8]: inactive
Potency [9]: inactive
Potency [10]: inactive

C=CCN1C[C@H](C)N([C@H](c2ccc(C(=O)N(CC)CC)cc2)c2cccc(OC)c2)C[C@H]1C
Potency [1]: inactive
Potency [2]: 8.41 µM (active)
Potency [3]: 13.3 µM (active)
Potency [4]: 18.8 µM (active)
Potency [5]: inactive
Potency [9]: inactive

Nc1c(Br)cc(Br)c2c1C(=O)c1ccccc1C2=O
Potency [1]: inactive
Potency [2]: inactive
Potency [3]: inactive
Potency [4]: inactive
Potency [5]: inactive
Potency [7]: inactive
Potency [8]: inactive
Potency [10]: inactive

CCCCCBr
Potency [1]: inactive
Potency [2]: inactive
Potency [3]: inactive
Potency [4]: inactive
Potency [5]: inactive
Potency [6]: inactive
Potency [7]: inactive
Potency [8]: inactive
Potency [9]: inactive
Potency [10]: inactive

CCOC(=O)c1cncn1C(C)c1ccccc1 (stereo unspecified)
Potency [1]: inactive
Potency [2]: inactive
Potency [3]: inactive
Potency [4]: inactive
Potency [5]: inactive

CCCCCCCCCCCCCCCl
Potency [1]: inactive
Potency [2]: inactive
Potency [3]: inactive
Potency [4]: inactive
Potency [5]: inactive
Potency [9]: inactive

OCCCl
Potency [1]: inactive
Potency [2]: inactive
Potency [3]: inactive
Potency [4]: inactive
Potency [5]: inactive
Potency [9]: inactive
Potency [10]: inactive

CC(C)(C)CC(C)(C)c1ccc(O)cc1
Potency [1]: 24.5 µM (active)
Potency [2]: 23.7 µM (active) and 12.2 µM (active)
Potency [3]: 11.9 µM (active) and 19.3 µM (active)
Potency [4]: 27.3 µM (active)
Potency [5]: inactive
Potency [8]: inactive
Potency [10]: 23.7 µM (active) and 25 µM (active)

CC(Cc1ccccc1)NCc1ccccc1Cl (stereo unspecified)
Potency [1]: inactive
Potency [2]: 18.8 µM (active)
Potency [3]: 15 µM (active)
Potency [4]: 18.8 µM (active)
Potency [5]: inactive
Potency [9]: inactive

Cc1cnc(C2=NC(C)(C(C)C)C(=O)N2)c(C(=O)O)c1 (stereo unspecified)
Potency [1]: inactive
Potency [2]: inactive
Potency [3]: inactive
Potency [4]: inactive
Potency [5]: inactive
Potency [6]: inactive
Potency [7]: inactive
Potency [8]: inactive
Potency [9]: inactive
Potency [10]: inactive

O=C(NCNC(=O)NC1C(=O)NC(=O)N1CO)NC1C(=O)NC(=O)N1CO (stereo unspecified)
Potency [1]: inactive
Potency [2]: inactive
Potency [3]: inactive
Potency [4]: inactive
Potency [5]: inactive
Potency [6]: inactive
Potency [7]: inactive
Potency [8]: inactive
Potency [10]: inactive

Cc1ccc(N)c(C)c1
Potency [1]: inactive
Potency [2]: inactive
Potency [3]: inactive
Potency [4]: inactive
Potency [5]: inactive
Potency [10]: inactive

Cc1ccccc1
Potency [1]: inactive
Potency [2]: inactive
Potency [3]: inactive
Potency [4]: inactive
Potency [5]: inactive
Potency [9]: inactive
Potency [10]: inactive

CCC1(CC)C(=O)NC(=O)NC1=O
Potency [1]: inactive
Potency [2]: inactive
Potency [3]: inactive
Potency [4]: inactive
Potency [5]: inactive
Potency [10]: inactive

Clc1ccc(Cl)c(Cl)c1
Potency [1]: inactive
Potency [2]: inactive
Potency [3]: inactive
Potency [4]: inactive
Potency [5]: inactive
Potency [9]: inactive
Potency [10]: inactive

C[C@@H]1C[C@@H]([C@H](O)CC2CC(=O)NC(=O)C2)C(=O)[C@@H](C)C1
Potency [1]: inactive
Potency [2]: 59.6 nM (active) and 108 nM (active)
Potency [3]: 119 nM (active) and 60.8 nM (active)
Potency [4]: 133 nM (active) and 121 nM (active)
Potency [5]: 379 nM (active) and 97.2 nM (active)
Potency [9]: inactive
Potency [10]: 237 nM (active)

O=C(O)c1cc(I)cc(I)c1I
Potency [1]: inactive
Potency [2]: inactive
Potency [3]: inactive
Potency [4]: inactive
Potency [5]: inactive
Potency [9]: inactive
Potency [10]: inactive

O=C(O)C(O)C(O)C(=O)O (stereo unspecified)
Potency [1]: inactive
Potency [2]: inactive
Potency [3]: inactive
Potency [4]: inactive
Potency [5]: inactive
Potency [9]: inactive
Potency [10]: inactive

Oc1cccc(Cl)c1
Potency [1]: inactive
Potency [2]: inactive
Potency [3]: inactive
Potency [4]: inactive
Potency [5]: inactive
Potency [10]: inactive

CCOP(=O)(O)C(N)=O
Potency [1]: inactive
Potency [2]: inactive
Potency [3]: inactive
Potency [4]: inactive
Potency [5]: inactive
Potency [9]: inactive
Potency [10]: inactive

CC(C)(C#N)C(C)(C)C#N
Potency [1]: inactive
Potency [2]: inactive
Potency [3]: inactive
Potency [4]: inactive
Potency [5]: inactive
Potency [9]: inactive
Potency [10]: inactive

CCCCCCCCCCCC[N+](C)(C)CCOc1ccccc1
Potency [1]: 17.4 µM (active)
Potency [2]: 1.88 µM (active) and 6.11 µM (active)
Potency [3]: 2.37 µM (active) and 3.86 µM (active)
Potency [4]: 2.66 µM (active) and 6.11 µM (active)
Potency [5]: 23.9 µM (active) and 15.5 µM (active)
Potency [10]: 13.3 µM (active) and 9.69 µM (active)

CC[N+]1(C)CCCC(OC(=O)C(O)(c2ccccc2)c2ccccc2)C1 (stereo unspecified)
Potency [1]: inactive
Potency [2]: inactive
Potency [3]: inactive
Potency [4]: inactive
Potency [5]: inactive
Potency [10]: inactive

CCc1cnc(C2=NC(C)(C(C)C)C(=O)N2)c(C(=O)O)c1 (stereo unspecified)
Potency [1]: inactive
Potency [2]: inactive
Potency [3]: inactive
Potency [4]: inactive
Potency [5]: inactive
Potency [9]: inactive
Potency [10]: inactive
